Our source for the outcome and AC50 values is PubChem BioAssay (EPA / NIEHS).

Calls of active or inactive are those of the source. The calls were made as follows: active = hit-call score of the fitted dose curve at least 0.9, where 1 is the maximum; inactive = score below 0.9.

Sequence of Heat shock factor protein 1 (Homo sapiens) (Q00613 whole entry, looked up): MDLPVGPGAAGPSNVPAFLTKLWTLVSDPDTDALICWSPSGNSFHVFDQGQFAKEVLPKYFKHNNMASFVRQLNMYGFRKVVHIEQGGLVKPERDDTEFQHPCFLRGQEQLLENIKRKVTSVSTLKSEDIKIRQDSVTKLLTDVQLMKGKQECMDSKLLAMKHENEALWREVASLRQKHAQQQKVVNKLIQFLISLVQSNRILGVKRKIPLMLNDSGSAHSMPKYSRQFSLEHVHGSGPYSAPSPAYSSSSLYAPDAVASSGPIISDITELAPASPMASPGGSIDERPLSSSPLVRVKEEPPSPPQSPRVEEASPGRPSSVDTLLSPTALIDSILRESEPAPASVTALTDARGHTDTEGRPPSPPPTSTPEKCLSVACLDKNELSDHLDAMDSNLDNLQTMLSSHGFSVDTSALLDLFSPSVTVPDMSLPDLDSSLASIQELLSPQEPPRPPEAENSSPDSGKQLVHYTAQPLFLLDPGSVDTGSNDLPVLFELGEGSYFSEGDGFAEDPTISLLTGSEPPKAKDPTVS

One assay concerns the target Heat shock factor protein 1 (Homo sapiens) (UniProt Q00613). Nature of the assay: ATG_HSE_CIS: Attagene CIS-FACTORIAL HepG2 Assay for human Heat Shock Transcription Factor 1 (HSE) (AID 2282953). The note with it: HepG2 HSE cis-reporter, Attagene RNA transcription; actives raise or lower the signal. In outline: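 HepG2 cells transfected with cis-promoter reporter units sensing endogenous transcription factor activity; reporter mRNA quantified 24 h post-dose by RT-PCR and capillary electrophoresis of 6-FAM-labelled products. Bidirectional fitting against DMSO.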
For the molecule `CC(=O)Nc1ccc(N=Nc2cc(C)ccc2O)cc1`, the molecule was called inactive.

A word on the AC50: it is the concentration giving half of the maximal activity seen. Turning to `CC(Cc1ccc(O)c(O)c1)C(C)Cc1ccc(O)c(O)c1` (stereo not drawn), the AC50 was 57.7 µM (active).

In the case of `FC(F)(F)C(F)(F)C(F)(F)C(F)(F)C(F)(F)C(F)(F)C(F)(F)C(F)(F)CCS`, the molecule was classed as inactive. Turning to `FC(F)(Br)C(F)(F)C(F)(F)C(F)(F)C(F)(F)C(F)(F)Br`, the molecule was called inactive.

`OCC(F)(F)C(F)(F)C(F)(F)C(F)(F)C(F)(F)C(F)F`: the molecule was classed as inactive.

On to `FC(F)(F)C(F)(F)C(F)(F)C(F)(F)C(F)(F)C(F)(F)C(F)(F)C(F)(F)F`, for which the call was inactive.

In the case of `c1ccc(-c2ccccc2-c2ccccc2)cc1`, the molecule was classed as inactive.

On to `FC(F)(F)C(F)(F)CNCC(F)(F)C(F)(F)F`, for which the call was inactive. With `O=S(=O)(O)c1ccc2ccccc2c1`, the molecule was classed as inactive.

In the case of `Cc1cccc(N(C)C)c1`, the call was inactive. Still for that read-out and setting: to `O=C(O)C(F)(OC(F)(F)C(F)(OC(F)(F)C(F)(OC(F)(F)C(F)(F)C(F)(F)F)C(F)(F)F)C(F)(F)F)C(F)(F)F` (stereo not drawn) belongs “inactive”; to `FC(F)(F)C(F)(F)C(F)(F)C(F)(F)C(F)(F)C(F)(F)CCS`, “inactive”; to `C=C(C)C(=O)OCC(F)(F)C(F)(F)C(F)(F)F`, “inactive”.

In the case of `Nc1ccc([N+](=O)[O-])cc1O`, the molecule was classed as inactive. As to `C#C[C@]1(O)CC[C@H]2[C@@H]3CCc4cc(OC)ccc4[C@H]3CC[C@@]21C`, the result was inactive.

On to `CC(C)=CCCC(C)CCOC(=O)C(C)C` (stereo not drawn), for which the molecule was called inactive. On the same count and under the same terms, to `OCC(F)(F)C(F)(F)C(F)(F)C(F)F` belongs “inactive”; to `CC(CCl)OP(=O)(OC(C)CCl)OC(C)CCl` (stereo not drawn), “inactive”; to `CC(C)OC(=O)c1ccccc1C(=O)OC(C)C`, “inactive”.

Tested on in another assay: not listed separately
Description: ATG_MRE_CIS: Attagene CIS-FACTORIAL HepG2 Assay for human Metal Responsive Element (MRE) (AID 2282954). The note with it: HepG2 MRE cis-reporter transcription, Attagene multiplex; actives raise or lower the signal. The procedure, abridged: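 HepG2 cells transiently transfected with multiple cis-element reporter units measure endogenous MTF1-driven transcription. After 24 h compound exposure, reporter mRNA is quantified by RT-PCR with 6-FAM labelling, HpaI digestion and capillary electrophoresis; bidirectional fits versus DMSO.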
On to `NC(=O)C(F)(F)C(F)(F)C(F)(F)C(F)(F)F`, for which the result was inactive. As to `O=P(O)(O)OCCC(F)(F)C(F)(F)C(F)(F)C(F)(F)C(F)(F)C(F)(F)F`, the result was inactive.

In the case of `CC(=O)Nc1ccc(N=Nc2cc(C)ccc2O)cc1`, the AC50 is 27.6 µM (active). Consider `CCCCCCC(C)OC(=O)CCCCC(=O)OC(C)CCCCCC` (stereo not drawn), for which the outcome was inactive. Regarding `CC(Cc1ccc(O)c(O)c1)C(C)Cc1ccc(O)c(O)c1` (stereo not drawn), the AC50 was 22.3 µM (active). With `FC(F)(F)C(F)(F)C(F)(F)C(F)(F)C(F)(F)C(F)(F)C(F)(F)C(F)(F)CCS`, the call was inactive. Still for that read-out and setting: the same measure for `FC(F)(Br)C(F)(F)C(F)(F)C(F)(F)C(F)(F)C(F)(F)Br`: “inactive”; for `OCC(F)(F)C(F)(F)C(F)(F)C(F)(F)C(F)(F)C(F)F`: “inactive”. Regarding `COC(=O)CCC(F)(F)C(F)(F)C(F)(F)C(F)(F)F`, the result was inactive.

With `FC(F)(F)C(F)(F)C(F)(F)N(C(F)(F)C(F)(F)C(F)(F)F)C(F)(F)C(F)(F)C(F)(F)F`, the molecule was called inactive. Same read-out and setting: to `FC(F)(F)C(F)(F)C(F)(F)C(F)(F)C(F)(F)C(F)(F)C(F)(F)C(F)(F)F` belongs “inactive”; to `c1ccc(-c2ccccc2-c2ccccc2)cc1`, “inactive”. With `CCO[Si](CCC(F)(F)C(F)(F)C(F)(F)C(F)(F)C(F)(F)C(F)(F)F)(OCC)OCC`, the molecule was called inactive. As to `FC(F)(I)C(F)(F)C(F)(F)C(F)(F)I`, the call was inactive.

For the molecule `CCCCCCCCC(F)(F)C(F)(F)C(F)(F)C(F)(F)C(F)(F)C(F)(F)F`, the result was inactive.

Consider `FC(F)(F)C(F)(F)CNCC(F)(F)C(F)(F)F`, for which the molecule was classed as inactive.

As for `CC/C=C\CCOC(=O)c1ccccc1`, the result was inactive. Same read-out and setting: the same measure for `O=S(=O)(OCCOC(F)(F)F)C(F)(F)F`: “inactive”; for `O=S(=O)(O)c1ccc2ccccc2c1`: “inactive”; for `Cc1cccc(N(C)C)c1`: “inactive”. Take `FC(F)(F)C(F)(F)C(F)(F)CI`: the molecule was called inactive. For `O=C(O)C(F)(OC(F)(F)C(F)(OC(F)(F)C(F)(OC(F)(F)C(F)(F)C(F)(F)F)C(F)(F)F)C(F)(F)F)C(F)(F)F` (stereo not drawn), the call was inactive.

For `Nc1ccc(Oc2cccc(Oc3ccc(N)cc3)c2)cc1`, the AC50 is 64.6 µM (active). `FC(F)(F)C(F)(F)C(F)(F)C(F)(F)C(F)(F)C(F)(F)CCS`: the outcome was inactive. Consider `C=C(C)C(=O)OCC(F)(F)C(F)(F)C(F)(F)F`, for which the result was inactive. For the molecule `COC(OC(C)=O)c1ccccc1` (stereo not drawn), the call was inactive. On the same count and under the same terms, to `FC(F)(F)C(F)(F)C(F)(F)C(F)(F)C(F)(F)CCI` belongs “inactive”; to `Nc1ccc([N+](=O)[O-])cc1O`, “inactive”. For the molecule `C#C[C@]1(O)CC[C@H]2[C@@H]3CCc4cc(OC)ccc4[C@H]3CC[C@@]21C`, the AC50 is 7.54 µM (active). Turning to `CC(C)=CCCC(C)CCOC(=O)C(C)C` (stereo not drawn), the outcome was inactive.

Regarding `OCC(F)(F)C(F)(F)C(F)(F)C(F)F`, the call was inactive. As to `CC(CCl)OP(=O)(OC(C)CCl)OC(C)CCl` (stereo not drawn), the call was inactive. `CC(C)OC(=O)c1ccccc1C(=O)OC(C)C`: the result was inactive. On to `FC(F)(F)C(F)(F)C(F)(F)C(F)(F)C(F)(F)C(F)(F)CC1CO1` (stereo not drawn), for which the molecule was called inactive.
